The source of these data is PubChem BioAssay (Tox21).

The nature of assay [1]: qHTS RealTime-Glo MT Cell Viability Assay in HEK293 cells - 16 hour (AID 1224872). For activity change, negative = cytotoxicity: top concentration of the series differs between compounds; % is set by controls: 0 for no effect and ±100 for the full control effect. Note: nearly all actives have a fitted effect of over 50% in size. Note: potency is the fitted concentration of half-maximal effect. The method in brief: (§1)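 Nonlytic real-time viability readout: viable cells convert prosubstrate to NanoLuc substrate, giving luminescence proportional to live cell number. HEK293, 600 cells/well, compound added after 5 h, continuous culture at 37 C.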
On the technique in general: In qHTS, concentration-response curves come from the screen itself.

A short description of assay [2]: qHTS RealTime-Glo MT Cell Viability Assay in HepG2 cells - 8 hour (AID 1224873). Note: nearly all actives have a fitted effect of over 55% in size. Note: potency is the fitted concentration of half-maximal effect. The method in brief: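 HepG2 cells (600/well) mixed with RealTime-Glo MT reagent, settled 5 h at 37 C/5% CO2 before compound addition. Nonlytic NanoLuc luminescence from viable-cell prosubstrate reduction read repeatedly during 40 h treatment at 37 C.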
A short description of assay [3]: qHTS RealTime-Glo MT Cell Viability Assay in HEK293 cells - 40 hour (AID 1224874). For max response: % is set by controls: 0 for no effect and ±100 for the full control effect. Note: nearly all actives have a fitted effect of over 50% in size. Note: potency is the fitted concentration of half-maximal effect. As to conditions: RealTime-Glo luminescence; max response: stronger effect = lower value. The method, boiled down: (§2)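 Measured as luminescence from the same continuously cultured HEK293 wells at successive time points (0, 8, 16, 24, 32, 40 h) after compound addition. Reagent present from seeding; dosing at 5 h; incubation 37 C.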

Assay [4] can be described thus: A CellTox Green Cytotoxicity Assay to monitor cytotoxicity in HEK293 cells - 24 hour (AID 1224875). For activity change: series mostly up to about 77 µM; % is set by controls: 0 for no effect and ±100 for the full control effect. Note: nearly all actives have a fitted effect of over 45% in size. Note: potency is the fitted concentration of half-maximal effect. The method in brief: (§3)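 Homogeneous no-lysis format: HEK293 cell suspension mixed with CellTox Green reagent, seeded, incubated 5 h at 37 C/5% CO2, then dosed by pintool with compound in DMSO.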
Assay [5] is described as follows: A CellTox Green Cytotoxicity Assay to monitor cytotoxicity in HepG2 cells - 16 hour (AID 1224876). Note: nearly all actives have a fitted effect of over 45% in size. Note: potency is the fitted concentration of half-maximal effect. The method, boiled down:
(§4)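 Fluorescent DNA-binding dye, 600 HepG2 cells/well, 5 h preincubation then compound in DMSO; same plates read at 0–40 h, 37 C.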

Assay [6] in a line: qHTS RealTime-Glo MT Cell Viability Assay in HepG2 cells - 32 hour (AID 1224877). Note: nearly all actives have a fitted effect of over 55% in size. Note: potency is the fitted concentration of half-maximal effect. The method in brief: (§5)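 Luminescence read-out: viable HepG2 cells reduce a prosubstrate to a NanoLuc substrate, giving a signal proportional to live cell number. Reads taken at 0, 8, 16, 24, 32 and 40 h of compound exposure at 37 C.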
Assay [7] in a line: A CellTox Green Cytotoxicity Assay to monitor cytotoxicity in HepG2 cells - 24 hour (AID 1224878). Note: nearly all actives have a fitted effect of over 45% in size. Note: potency is the fitted concentration of half-maximal effect. The method in brief: as §4
A short description of assay [8]: A CellTox Green Cytotoxicity Assay to monitor cytotoxicity in HepG2 cells - 40 hour (AID 1224879). Note: nearly all actives have a fitted effect of over 40% in size. Note: potency is the fitted concentration of half-maximal effect. The method, boiled down: as §4
Assay [9] in a line: qHTS RealTime-Glo MT Cell Viability Assay in HEK293 cells - 0 hour (AID 1224880). Note: top concentration of the series differs between compounds; % is set by controls: 0 for no effect and ±100 for the full control effect; nearly all actives have a fitted effect of over 45% in size. The method, boiled down:
as §2

Assay [10] in a line: A CellTox Green Cytotoxicity Assay to monitor cytotoxicity in HEK293 cells - 32 hour (AID 1224881). Note: potency is the fitted concentration of half-maximal effect; nearly all actives have a fitted effect of over 40% in size. The method, boiled down:
as §3

Assay [11] in a line: A CellTox Green Cytotoxicity Assay to monitor cytotoxicity in HepG2 cells - 0 hour (AID 1224882). Note: % is set by controls: 0 for no effect and ±100 for the full control effect; nearly all actives have a fitted effect of over 35% in size. The method, boiled down:
as §4

Assay [12] can be described thus: A CellTox Green Cytotoxicity Assay to monitor cytotoxicity in HEK293 cells - 8 hour (AID 1224884). For cytotoxicity increase: % is set by controls: 0 for no effect and ±100 for the full control effect. Note: nearly all actives have a fitted effect of over 35% in size. Note: potency is the fitted concentration of half-maximal effect. The method, boiled down:
as §3

Assay [13] in a line: qHTS RealTime-Glo MT Cell Viability Assay in HepG2 cells - 16 hour (AID 1224885). Note: nearly all actives have a fitted effect of over 50% in size. Note: potency is the fitted concentration of half-maximal effect. The method, boiled down: as §5
Assay [14] is described as follows: qHTS RealTime-Glo MT Cell Viability Assay in HEK293 cells - 24 hour (AID 1224886). Note: nearly all actives have a fitted effect of over 50% in size. Note: potency is the fitted concentration of half-maximal effect. The method in brief:
as §1

Assay [15] can be described thus: A CellTox Green Cytotoxicity Assay to monitor cytotoxicity in HEK293 cells - 16 hour (AID 1224888). Note: nearly all actives have a fitted effect of over 35% in size. Note: potency is the fitted concentration of half-maximal effect. The method in brief: as §3
Assay [16] is described as follows: qHTS RealTime-Glo MT Cell Viability Assay in HepG2 cells - 0 hour (AID 1224889). The method, boiled down: as §5
The nature of assay [17]: A CellTox Green Cytotoxicity Assay to monitor cytotoxicity in HepG2 cells - 8 hour (AID 1224890). Note: nearly all actives have a fitted effect of over 45% in size. Note: potency is the fitted concentration of half-maximal effect. The method, boiled down: as §4
The nature of assay [18]: qHTS assay to identify small molecule antagonists of the estrogen receptor alpha (ER-alpha) signaling pathway using the BG1 cell line in the presence of 0.1 nM 17-beta-estradiol - cell viability counter screen (AID 1259241). Note: nearly all actives have a fitted effect of over 40% in size. Note: potency is the fitted concentration of half-maximal effect. The method in brief:
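Cells were plated and left 24 hr, compounds in DMSO were pinned in, 17beta-estradiol was added to 0.1 nM final, and after 22 hr CellTiter-Fluor reagent was added for 30 min before fluorescence was read.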

The nature of assay [19]: A CellTox Green Cytotoxicity Assay to monitor cytotoxicity in HepG2 cells - 32 hour (AID 1224883). Note: nearly all actives have a fitted effect of over 50% in size. Note: potency is the fitted concentration of half-maximal effect. The method, boiled down: as §4
The nature of assay [20]: qHTS RealTime-Glo MT Cell Viability Assay in HEK293 cells - 8 hour (AID 1224887). Note: nearly all actives have a fitted effect of over 50% in size. Note: potency is the fitted concentration of half-maximal effect. The method in brief: as §2

Values joined by “and” are separate entries in the source; they are usually repeats but may differ in a detail not shown here. Equal values may be shown once. A number with no mark means an inactive call. Results filed as inconclusive are left out. Active and inactive are the calls of the source. Calls come from the whole dose curve; as a rule, active = well fitted curve in the direction sought with a large enough effect in the repeat runs; inconclusive = weak or mixed curves; inactive = no such curve, though single readings can be large; an effect the other way counts as inactive or inconclusive.

With `C[n+]1cc2c3c(ccc2c2ccc4cc5c(cc4c21)OCO5)OCO3`, the Potency in assay [1] was 0.585 µM (active); in assay [2] it was 0.737 µM (active); in assay [3], 0.585 µM (active); in assay [4], 0.737 µM (active); in assay [5], 0.585 µM (active); in assay [6] it was 0.928 µM (active). The Potency in assay [7] is 0.522 µM (active); in [8], 0.657 µM (active); in assay [10] it was 0.465 µM (active); in [13], 0.827 µM (active); in assay [14], 0.585 µM (active); in assay [15], 4.65 µM (active). The Potency in assay [17] was 0.737 µM (active); in [18] it was 13 µM (active). Besides, the figures for the activity change, negative = cytotoxicity in assay [9] and in [16] were -2.48% [at 15.8 µM] and -1.39% [at 15.8 µM], respectively. The cytotoxicity in [11] was -26.7% [at 15.8 µM]. For the same compound, the cytotoxicity increase in assay [12] is 16.5% [at 15.8 µM].

As for `CCCCCCCC[N+](CCCCCCCC)(CCCCCCCC)CCCCCCCC`, the Potency in assay [1] is 7.75 µM (active); in assay [2], 24.5 µM (active); in [3], 2.18 µM (active); in assay [4], 15.5 µM (active); in [5], 24.5 µM (active); in assay [6], 24.5 µM (active). For the same compound, the Potency is 19.5 µM (active) in assay [7]; 24.5 µM (active) in assay [8]; 15.5 µM (active) in [10]; 21.8 µM (active) in assay [19]; 24.5 µM (active) in [12]; 24.5 µM (active) in assay [13]. In addition, the Potency was 6.15 µM (active) in assay [14]; 12.3 µM (active) in assay [20]; 21.8 µM (active) in assay [15]; 34.6 µM (active) in assay [17]; 61 µM (active) in assay [18]. In assay [11], the Potency entry was “inactive”.

As for `CCCCCCCCCCn1cc[n+](CCCCCCCCCC)c1C`, the Potency in assay [1] was 6.93 µM (active); in assay [2], 49 µM (active); in assay [3], 0.979 µM (active); in assay [4], 17.4 µM (active); in assay [5] it was 21.9 µM (active); in assay [6] it was 19.5 µM (active). Moreover, the Potency in assay [7] is 17.4 µM (active); in assay [8] it was 15.5 µM (active); in [19], 17.4 µM (active); in assay [12], 19.5 µM (active); in [13], 21.9 µM (active); in assay [14], 2.19 µM (active). Besides, the Potency in [20] is 21.9 µM (active); in [15] it was 19.5 µM (active); in assay [17] it was 39 µM (active); in assay [18] it was 68.7 µM (active). The Potency result in assay [9] and in [11] was “inactive” in each case.

Consider `CCCCCCCCCCCC[N+](C)(C)CCCCCCCCCCCC`, for which the Potency in [1] was 11 µM (active); in assay [2], 12.3 µM (active); in assay [3] it was 3.89 µM (active); in assay [4], 15.5 µM (active); in [5] it was 9.77 µM (active); in [6], 7.76 µM (active). Further, the Potency in assay [7] is 7.76 µM (active); in assay [8], 7.76 µM (active); in [19] it was 7.76 µM (active); in [12], 19.5 µM (active); in assay [13], 8.71 µM (active); in assay [14] it was 6.92 µM (active). In addition, the Potency in [20] was 17.4 µM (active); in assay [15], 17.4 µM (active); in assay [17], 19.5 µM (active); in [18], 54.5 µM (active). Further, the Potency entry in assay [9] and in assay [11] was “inactive” throughout.

As for `O=c1[nH]cnc2nc[nH]c12`, the Potency result in assay [1], in assay [2], in assay [4], in assay [5], in assay [6] and in [7] was “inactive” in each case. In addition, the Potency entry in assay [8], in assay [9], in [11], in assay [19], in assay [12] and in assay [13] was “inactive” each time. Moreover, the Potency entry in [14], in assay [20], in assay [15], in assay [17] and in assay [18] was “inactive” in each case. For the same compound, the max response in assay [3] was 3.71%.

`COc1cccc(N)c1`: the Potency entry in assay [1], in assay [2], in assay [4], in assay [5], in [6] and in assay [7] was “inactive” each time. Also, the Potency entry in assay [8], in assay [9], in assay [11], in [19], in [12] and in assay [13] was “inactive” in each case. The Potency result in assay [14], in assay [20], in [15], in assay [16], in [17] and in assay [18] was “inactive” each time. In addition, the max response in assay [3] is -1.08%.

As for `CCN(C(=O)c1cc(C)cc(OC[C@H](C)Nc2ccncc2)c1)C(C)C`, the Potency result in assay [1], in assay [2], in assay [4], in assay [5], in assay [6] and in assay [7] was “inactive” each time. For the same compound, the Potency entry in assay [8], in assay [9], in assay [11], in [12], in assay [13] and in [14] was “inactive” throughout. Moreover, the Potency result in [15], in assay [16], in assay [17] and in assay [18] was “inactive” throughout. For the same compound, in assay [3], the max response was -9.99%.

For `CCCCC(CC)CN=C(N)NC(N)=NCCCCCCN=C(N)NC(N)=NCC(CC)CCCC` (stereo not given), the Potency is 6.74 µM (active) in assay [1]; 19 µM (active) in assay [2]; 4.25 µM (active) in [3]; 7.56 µM (active) in assay [4]; 8.49 µM (active) in assay [5]; 8.49 µM (active) in assay [6]. In addition, the Potency was 9.52 µM (active) in assay [7]; 8.49 µM (active) in assay [8]; 9.52 µM (active) in assay [10]; 8.49 µM (active) in assay [19]; 13.4 µM (active) in [12]; 10.7 µM (active) in assay [13]. Also, the Potency in assay [14] was 5.35 µM (active); in assay [20], 8.49 µM (active); in [15], 8.49 µM (active); in [17], 10.7 µM (active). The Potency result in assay [11] was “inactive”.

As for `Oc1cc2ccccc2c2ccccc12`, the Potency in [1] is 6.92 µM (active); in assay [2] it was 11 µM (active); in [3] it was 11 µM (active); in assay [4] it was 19.5 µM (active); in assay [5], 13.8 µM (active); in assay [6] it was 11 µM (active). Moreover, the Potency in assay [7] is 11 µM (active); in assay [8], 11 µM (active); in assay [10], 17.4 µM (active); in assay [19], 11 µM (active); in assay [13] it was 11 µM (active); in [14] it was 9.77 µM (active). The results for the Potency in assay [20] and in [18] were 3.47 µM (active) and 21.7 µM (active), respectively. Moreover, the Potency entry in assay [11], in [12], in assay [15], in assay [16] and in assay [17] was “inactive” each time.

As for `CCCCCCOC(=O)c1ccc(O)cc1`, the Potency was 43.7 µM (active) and 21.9 µM (active) in assay [1]; 43.7 µM (active) and 21.9 µM (active) in assay [3]; 8.71 µM (active) in assay [5]; 43.7 µM (active) and 9.77 µM (active) in [7]; 43.7 µM (active) and 11 µM (active) in assay [8]; 43.7 µM (active) and 7.76 µM (active) in assay [19]. In addition, the Potency in assay [14] was 43.7 µM (active) and 24.5 µM (active); in assay [20], 43.7 µM (active) and 24.5 µM (active). The Potency entry in [2], in assay [4], in [6], in assay [9], in assay [11] and in assay [12] was “inactive” throughout. For the same compound, the Potency result in assay [13], in [15], in assay [16] and in assay [17] was “inactive” in each case.
